From PubChem BioAssay (EPA / NIEHS)
Records with an inconclusive call do not appear. Active and inactive are the calls of the source. Rule for the calls: active = hit-call score of the fitted dose curve at least 0.9, where 1 is the maximum; inconclusive = response in the unintended direction; inactive = score below 0.9.

How the values were obtained:
[1] = test system: frog Androgen Receptor (AR), gene 399456; test: ATG_frAR_XSP1: Attagene TRANS-FACTORIAL Multi-Species (XSP1) HepG2 Assay for frog Androgen Receptor (AR) (AID 2283770)
[2] = target: zebrafish Estrogen Receptor (ESR1), esr1 (gene 259252) (UniProt P57717); test: ATG_zfER1_XSP1: Attagene TRANS-FACTORIAL Multi-Species (XSP1) HepG2 Assay for zebrafish Estrogen Receptor (ESR1) (AID 2283772)
Procedure, shortened: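 Trans-activation readout: transfected zebrafish ER-Gal4 drives a UAS reporter in human HepG2 liver cells. After 24 h compound exposure (medium containing 3 nM 6-alpha-fluorotestosterone), induced reporter transcripts were quantified by RT-PCR with capillary electrophoresis, relative to DMSO.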

[3] = test system: zebrafish Estrogen Receptor (ESR2B), gene 317733; test: ATG_zfER2b_XSP1: Attagene TRANS-FACTORIAL Multi-Species (XSP1) HepG2 Assay for zebrafish Estrogen Receptor (ESR2B) (AID 2283773)
Procedure, shortened: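 Medium contained 3 nM 6-alpha-fluorotestosterone. Reporter mRNA induction by exogenous zebrafish ER2b-Gal4 chimera was read 24 h post-dose in transiently transfected HepG2 cells, using RT-PCR, fluorescent labelling, HpaI digestion and capillary electrophoresis.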

[4] = test system: frog Estrogen Receptor (ESR2), gene 100174814; test: ATG_frER2_XSP1: Attagene TRANS-FACTORIAL Multi-Species (XSP1) HepG2 Assay for frog Estrogen Receptor (ESR2) (AID 2283774)
Procedure, shortened: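 Reporter mRNA from a multiplexed TRANS system, measured by RT-PCR with fluorescent labelling and capillary electrophoresis, 24 hours after chemical exposure. Human HepG2 liver cells carried exogenous frog ER-Gal4 chimera; medium included 3 nM 6-alpha-fluorotestosterone; increases versus DMSO analysed.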

[5] = ACEA_AR_agonist_AUC_viability: ACEA Biosciences xCELLigence Real-Time Cell Analysis on Androgen Receptor Agonism for Viability (AID 2283775);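 note: viability read 80 hours after compound addition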
Procedure, shortened: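 22Rv1 cells; impedance growth kinetics; 8-pt 1:4 dilutions from 100 uM top final, ≤0.5% DMSO; n = 2; 80 h read; AUC viability, loss-of-signal vs DMSO.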

[6] = ACEA_AR_antagonist_AUC_viability: ACEA Biosciences xCELLigence Real-Time Cell Analysis on Androgen Receptor Antagonism for Viability (AID 2283776);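 note: area under impedance growth curve at 80 h after dosing as viability; hits lower the growth signal relative to DMSO meaning cytotoxicity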
Procedure, shortened: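 22Rv1 human prostate cancer cells were seeded on electrode plates, monitored overnight, then exposed to eight 1:4 dilutions from 100 uM final. Impedance-based growth kinetics at 80 h gave an AUC viability endpoint normalized to DMSO.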

[7] = test system: frog Estrogen Receptor (ESR1), gene 398734; test: ATG_frER1_XSP1: Attagene TRANS-FACTORIAL Multi-Species (XSP1) HepG2 Assay for frog Estrogen Receptor (ESR1) (AID 2283777)
Procedure, shortened: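 HepG2 cells transiently transfected with GAL4-UAS reporter units and frog ER–Gal4 chimera were dosed for 24 h with 3 nM 6-alpha-fluorotestosterone present. Reporter mRNA was measured by RT-PCR and capillary electrophoresis; gain of signal fitted versus DMSO.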

[8] = target: chicken Estrogen Receptor (ESR1), ESR1 (gene 396099) (UniProt P06212); test: ATG_chERa_XSP1: Attagene TRANS-FACTORIAL Multi-Species (XSP1) HepG2 Assay for chicken Estrogen Receptor (ESR1) (AID 2283779)
Procedure, shortened: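 Trans-activation of an exogenous chicken ERα–Gal4 chimera read as reporter transcript (RT-PCR, fluorescent labeling, capillary electrophoresis) after 24 h compound exposure of transfected HepG2; medium held 3 nM 6-alpha-fluorotestosterone. Positive-direction fit against DMSO.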

[9] = ACEA_ER_AUC_viability: ACEA Biosciences xCELLigence Real-Time Cell Analysis on Estrogen Receptor Agonism for Viability (AID 2283782);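 note: hit means loss of impedance signal meaning reduced cell growth or viability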
Procedure, shortened: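 Viability endpoint: reduced impedance area under the curve relative to DMSO, recorded by real-time electrode sensing over ~80 h of continuous exposure. Duplicate plates of T47D in hormone-depleted medium; eight concentrations, 1:4 dilutions, 100 uM maximum.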

[10] = STM_H9_NormalizedViability: Cytotoxicity Assessment at 120 hours in the Stemina devTOX quickPredict H9 human embryonic stem cell (hESC)-based Assay (AID 2283784)
Procedure, shortened: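 Viability of the cell layer was taken from live-cell protease cleavage of a fluorogenic substrate after compound exposure of undifferentiated H9 stem cells, with replenishment each 24h. Fluorescence was normalized to vehicle (0.1% DMSO).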

[11] = test system: chicken Androgen Receptor (AR), gene 422165; test: ATG_chAR_XSP1: Attagene TRANS-FACTORIAL Multi-Species (XSP1) HepG2 Assay for chicken Androgen Receptor (AR) (AID 2283768)
Procedure, shortened: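 Reporter mRNA read by RT-PCR with fluorescent labelling and capillary electrophoresis 24 h after chemical dosing of transiently transfected HepG2 cells. Chicken AR-Gal4 chimera, partially stimulated with 3 nM 6-alpha-fluorotestosterone; activity fitted upward relative to DMSO.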

[12] = test system: zebrafish Estrogen Receptor (ESR2A), gene 317734; test: ATG_zfER2a_XSP1: Attagene TRANS-FACTORIAL Multi-Species (XSP1) HepG2 Assay for zebrafish Estrogen Receptor (ESR2A) (AID 2283778)
Procedure, shortened: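 Reporter transcripts were quantified by RT-PCR, 6-FAM labelling, HpaI digestion and capillary electrophoresis after 24 h dosing. The cells were HepG2 transiently carrying a zebrafish ER2a–Gal4 construct plus multiplexed UAS reporters; medium contained 3 nM 6-alpha-fluorotestosterone.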

[13] = ArunA_Migration_hNC: ArunA Biomedical's Oris Neural Crest (hNC) Cell Migration Assay (AID 2283755)
Procedure, shortened: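 Calcein-AM fluorescence (ex494 nm/em 517 nm) in the stopper-defined detection zone quantifies migration of hNC cells after 72 h chemical exposure; 60,000 cells/well plated on Matrigel with LIF and bFGF, 16 h pre-incubation. DMSO baseline.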

[14] = ArunA_NOG_NucleusCount: ArunA Biomedical's Neurite Outgrowth (NOG) Assay for Nucleus Count (AID 2283756)
Procedure, shortened: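 Viable neuron count, from Hoechst nuclei passing size and intensity gates, imaged at 20x on differentiated H9-derived human neurons. Exposure lasted 48 h from seeding; activity was scored relative to DMSO.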

[15] = ArunA_NOG_NeuriteLength: ArunA Biomedical's Neurite Outgrowth (NOG) Assay for Neurite Length (AID 2283757)
Procedure, shortened: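 Total neurite length per neuron, from traced βIII-tubulin-labelled processes longer than 10 um on viable Hoechst-gated cells, was scored as decrease from DMSO. Cells were hESC (H9)-derived neurons given 48 h chemical exposure immediately after seeding.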

[16] = ArunA_NOG_NeuritesPerNeuron: ArunA Biomedical's Neurite Outgrowth (NOG) Assay for Neurites Per Neuron (AID 2283758)
Procedure, shortened: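 Differentiated human H9-derived neurons exposed to chemicals for 48 h from seeding, then stained with Hoechst and βIII-tubulin/DyLight 488. Automated imaging counted neurites (processes >10 um) per valid neuron; loss of signal versus DMSO scored.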

[17] = ArunA_NOG_BranchPointsPerNeurite: ArunA Biomedical's Neurite Outgrowth (NOG) Assay for Branch Points Per Neurite (AID 2283759)
Procedure, shortened: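 Automated image analysis traced neurites (processes >10 um) from valid cell bodies after Hoechst and βIII-tubulin staining. hNN cells from H9 embryonic stem cells, 48 h exposure. Fitted bidirectionally against DMSO.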

[18] = target: Luciferin 4-monooxygenase (Photinus pyralis) (UniProt P08659); test: CCTE_Simmons_QuantiLum_inhib_2: CCTE's Firefly Luciferase Inhibition Assay, Simmons Lab (AID 2283767);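 for AC50: potency for inhibitors that lower luciferase luminescence relative to DMSO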
Procedure, shortened: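 First, 5 ng purified luciferase in phosphate buffer with BSA is dispensed per well. Next, test chemicals (5 nM to 87.5 uM final, 0.5% DMSO) are added and incubated 30 min at 37C in darkness. Finally, luciferin reagent is injected and luminescence read kinetically.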

[19] = target: AR (gene 367) (UniProt P10275); test: ACEA_AR_agonist_80hr: ACEA Biosciences xCELLigence Real-Time Cell Analysis on Androgen Receptor Agonism for Proliferation (AID 2283783);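 note: hits increase impedance growth signal above DMSO baseline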
Procedure, shortened: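 Eight concentrations, 1:4 serial dilution from a 100 uM final top, in biological duplicate. Impedance-based real-time growth of 22Rv1 cells after overnight baseline, recorded hourly and read at 80 hours. Controls: testosterone, MG132, assay media.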

[20] = test system: zebrafish Androgen Receptor (AR), gene 100005148; test: ATG_zfAR_XSP1: Attagene TRANS-FACTORIAL Multi-Species (XSP1) HepG2 Assay for zebrafish Androgen Receptor (AR) (AID 2283771)
Procedure, shortened: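 Gain-of-signal versus DMSO was measured as reporter transcripts quantified by RT-PCR, fluorescent labelling and capillary electrophoresis after 24 h chemical exposure. The cells were HepG2 expressing a chimeric zebrafish AR-GAL4, co-stimulated with 3 nM 6-alpha-fluorotestosterone.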

Measured: AC50

Chain of zebrafish Estrogen Receptor (ESR1), esr1 (gene 259252) (P57717 whole entry, looked up, the tested form may be a part): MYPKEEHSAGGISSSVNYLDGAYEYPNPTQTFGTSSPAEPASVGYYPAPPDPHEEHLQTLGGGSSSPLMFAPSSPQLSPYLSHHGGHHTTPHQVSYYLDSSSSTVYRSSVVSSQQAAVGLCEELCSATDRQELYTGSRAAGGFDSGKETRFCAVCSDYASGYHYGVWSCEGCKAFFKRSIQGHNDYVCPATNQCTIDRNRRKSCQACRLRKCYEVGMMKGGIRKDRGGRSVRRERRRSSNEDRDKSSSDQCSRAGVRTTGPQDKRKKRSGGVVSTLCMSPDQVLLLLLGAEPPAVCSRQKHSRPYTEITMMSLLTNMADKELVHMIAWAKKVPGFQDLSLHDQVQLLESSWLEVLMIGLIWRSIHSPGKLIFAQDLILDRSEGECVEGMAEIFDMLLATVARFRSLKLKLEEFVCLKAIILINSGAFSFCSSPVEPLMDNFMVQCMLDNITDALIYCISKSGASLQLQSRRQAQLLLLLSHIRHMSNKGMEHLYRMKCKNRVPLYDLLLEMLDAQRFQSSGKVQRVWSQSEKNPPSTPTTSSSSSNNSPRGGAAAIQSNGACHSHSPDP
Chain of chicken Estrogen Receptor (ESR1), ESR1 (gene 396099) (P06212 whole entry, looked up, the tested form may be a part): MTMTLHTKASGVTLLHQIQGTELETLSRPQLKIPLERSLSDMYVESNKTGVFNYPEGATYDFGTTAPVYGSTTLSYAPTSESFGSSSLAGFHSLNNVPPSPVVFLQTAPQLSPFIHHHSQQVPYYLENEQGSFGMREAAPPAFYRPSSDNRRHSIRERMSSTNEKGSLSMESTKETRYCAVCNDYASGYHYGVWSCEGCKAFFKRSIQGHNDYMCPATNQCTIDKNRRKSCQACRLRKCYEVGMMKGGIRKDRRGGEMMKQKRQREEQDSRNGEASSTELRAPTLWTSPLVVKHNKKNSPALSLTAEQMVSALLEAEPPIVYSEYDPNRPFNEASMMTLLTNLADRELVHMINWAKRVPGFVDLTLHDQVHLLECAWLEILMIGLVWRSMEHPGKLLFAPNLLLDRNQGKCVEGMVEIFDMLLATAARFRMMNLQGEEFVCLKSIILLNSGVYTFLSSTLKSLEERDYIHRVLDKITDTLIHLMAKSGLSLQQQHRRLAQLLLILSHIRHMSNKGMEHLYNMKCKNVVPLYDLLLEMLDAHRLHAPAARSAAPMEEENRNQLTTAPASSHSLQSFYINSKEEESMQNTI
Chain of Luciferin 4-monooxygenase (Photinus pyralis) (P08659 whole entry, looked up): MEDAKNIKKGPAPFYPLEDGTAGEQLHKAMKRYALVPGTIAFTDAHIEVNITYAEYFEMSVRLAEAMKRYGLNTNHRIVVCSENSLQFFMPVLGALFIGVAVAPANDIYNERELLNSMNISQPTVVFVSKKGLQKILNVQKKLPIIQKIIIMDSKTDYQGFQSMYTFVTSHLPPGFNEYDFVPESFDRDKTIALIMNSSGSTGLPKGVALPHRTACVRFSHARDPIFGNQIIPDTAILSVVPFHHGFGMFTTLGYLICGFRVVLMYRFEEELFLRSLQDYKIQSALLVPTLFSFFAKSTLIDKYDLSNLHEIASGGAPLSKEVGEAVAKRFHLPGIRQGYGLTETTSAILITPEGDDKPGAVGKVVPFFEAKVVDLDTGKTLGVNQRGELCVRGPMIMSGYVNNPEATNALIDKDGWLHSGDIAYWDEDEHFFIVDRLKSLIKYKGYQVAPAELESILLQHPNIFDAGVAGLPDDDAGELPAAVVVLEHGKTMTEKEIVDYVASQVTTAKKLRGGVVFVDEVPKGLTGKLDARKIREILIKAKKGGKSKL
Chain of AR (gene 367) (P10275 whole entry, looked up): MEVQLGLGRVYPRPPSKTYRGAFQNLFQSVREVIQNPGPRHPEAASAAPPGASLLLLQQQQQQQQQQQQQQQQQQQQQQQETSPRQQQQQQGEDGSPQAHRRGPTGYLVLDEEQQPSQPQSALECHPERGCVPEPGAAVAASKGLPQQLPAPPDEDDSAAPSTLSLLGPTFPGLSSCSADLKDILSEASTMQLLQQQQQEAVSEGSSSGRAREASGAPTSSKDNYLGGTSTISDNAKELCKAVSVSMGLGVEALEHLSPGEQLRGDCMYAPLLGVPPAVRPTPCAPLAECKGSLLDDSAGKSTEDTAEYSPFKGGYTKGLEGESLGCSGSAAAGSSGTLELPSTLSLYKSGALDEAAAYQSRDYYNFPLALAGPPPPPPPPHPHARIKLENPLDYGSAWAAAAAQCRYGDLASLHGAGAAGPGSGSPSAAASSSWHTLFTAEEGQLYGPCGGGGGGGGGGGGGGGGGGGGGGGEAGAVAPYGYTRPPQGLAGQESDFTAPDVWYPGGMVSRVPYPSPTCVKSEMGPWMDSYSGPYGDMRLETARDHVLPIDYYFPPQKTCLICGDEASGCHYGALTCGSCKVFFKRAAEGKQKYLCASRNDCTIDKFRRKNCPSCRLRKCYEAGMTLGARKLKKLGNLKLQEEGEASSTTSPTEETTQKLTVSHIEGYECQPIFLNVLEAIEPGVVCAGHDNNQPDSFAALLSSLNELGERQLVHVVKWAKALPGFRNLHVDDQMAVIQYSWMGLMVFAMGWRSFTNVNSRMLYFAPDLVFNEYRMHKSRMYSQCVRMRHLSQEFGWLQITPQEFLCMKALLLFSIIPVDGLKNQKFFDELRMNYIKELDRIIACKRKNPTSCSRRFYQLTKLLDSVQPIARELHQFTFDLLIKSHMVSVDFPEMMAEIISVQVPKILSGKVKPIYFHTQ

C#CCOS(=O)OC1CCCCC1Oc1ccc(C(C)(C)C)cc1 (stereo not given)
inactive: [7]
active: [1] 2.11 µM | [2] 166 µM | [3] 80.1 µM | [4] 25.8 µM | [5] 44.7 µM | [6] 21.7 µM | [8] 26.8 µM | [9] 87.4 µM | [10] 3.86 µM

COC(=O)N(OC)c1ccccc1COc1ccn(-c2ccc(Cl)cc2)n1
inactive: [11] | [2] | [3] | [4] | [7] | [12]
active: [6] 26.8 µM | [9] 92.3 µM | [10] 0.5 µM

N#Cc1nn(-c2c(Cl)cc(C(F)(F)F)cc2Cl)c(N)c1S(=O)C(F)(F)F (stereo not given)
active: [13] 30.9 µM | [14] 23.2 µM | [15] 31.8 µM | [16] 32 µM | [6] 31.2 µM | [9] 83.3 µM | [10] 66.1 µM
inactive: [17]

O=C(O)c1nc(Cl)ccc1Cl
inactive: [18] | [6] | [9]

Oc1ccccc1-c1ccccc1
inactive: [18]
active: [6] 48.6 µM | [9] 78 µM

CCOP(=S)(OCC)SCn1c(=O)oc2cc(Cl)ccc21
inactive: [18]
active: [3] 24.5 µM | [6] 76.9 µM

CC1=C(C(=O)Nc2ccccc2)SCCO1
inactive: [18] | [6] | [19]

COC(=O)C=C(C)OP(=O)(OC)OC
active: [6] 19 µM
inactive: [18]

CCCCNC(=O)n1c(NC(=O)OC)nc2ccccc21
inactive: [19]
active: [18] 21.5 µM | [6] 61.6 µM | [9] 18.1 µM | [10] 7.21 µM

CC(C)(C)c1ccc(CSc2cnn(C(C)(C)C)c(=O)c2Cl)cc1
inactive: [14] | [17] | [11] | [20] | [2] | [3] | [4] | [7] | [12] | [8]
active: [13] 0.0516 µM | [6] 26.9 µM | [10] 0.12 µM

CC(C)Oc1cc(-n2nc(C(C)(C)C)oc2=O)c(Cl)cc1Cl
inactive: [20] | [2] | [12]
active: [11] 18 µM | [3] 29.6 µM | [4] 33.5 µM | [6] 50 µM | [7] 7.92 µM | [8] 27.2 µM | [9] 81.9 µM

CCOC(=O)CC(SP(=S)(OC)OC)C(=O)OCC (stereo not given)
inactive: [18]
active: [6] 85.1 µM | [10] 78.9 µM

CNC(=S)S
inactive: [18] | [6] | [9]
